In PubChem BioAssay (NCATS) one finds Potency, outcome and caspase-3 activation data, which are given here for 15 compounds.

“And” between values parts separate entries of the source, which are not always exact repeats. Equal values may be shown once. A number with no mark means an inactive call. Inconclusive results are not listed. The source made the active and inactive calls. Unless noted, the call rests on the fitted dose curve; in most records, active means well fitted curve in the direction sought with a large enough effect; inconclusive means small, poorly fitted or top-dose-only effect, or another doubt; inactive means no such curve, though single readings can be large; an effect the other way counts as inactive or inconclusive.

The target of assay [1] is Mitogen-activated protein kinase 10 (Mus musculus) (UniProt Q61831). Description: JNK3 AlphaScreen Assay (AID 530; active means well fitted curve in either direction with a large enough effect, not every such curve was filed as active;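 further: kinase came from lysate of stimulated human HepG2 cells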; further: potency means the concentration at half of the fitted maximal effect). In short, it runs like this:
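qHTS format: compounds tested as titrations against IL-1beta/TNF-alpha-activated HepG2 lysate JNK3 with biotin-GST-cJun substrate and 10 uM ATP at room temperature. Loss of anti-phospho-cJun AlphaScreen signal indicates inhibition.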

A short description of assay [2]: Cell Viability - N2a (AID 540). Further: nearly all actives have a fitted effect of over 45% in size. Further: potency means the concentration at half of the fitted maximal effect.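 On activity change, negative = cytotoxicity: plate controls were DMSO alone for no effect and tamoxifen control for full effect.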 The conditions noted are these: N2a mouse neuroblastoma cell viability; activity change, negative = cytotoxicity: at 92.2 µM (top of the series). Summed up:
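Mouse neuroblastoma N2a cells (1500/well) were preincubated 5 hr at 37 °C, then exposed to compounds for 40 hr at 37 °C in complete medium. Viability was read as intracellular ATP by CellTiter-Glo luminescence; AC50 from Hill fits.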

Assay [3] can be described thus: Cell Viability - NIH 3T3 (AID 541). Further: nearly all actives have a fitted effect of over 25% in size. Further: potency means the concentration at half of the fitted maximal effect.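 On activity change, negative = cytotoxicity: plate controls were DMSO alone for no effect and tamoxifen positive control for full effect.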 In short, it runs like this: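 NIH 3T3 mouse embryo fibroblasts (1000 cells/well) were plated in complete medium and treated with compound for 40 hr at 37 °C. Viability was read as intracellular ATP by CellTiter-Glo luminescence; AC50 values came from Hill-equation fits of concentration-response data.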
Assay [4] is described as follows: Cell Viability - HUV-EC-C (AID 542). Further: nearly all actives have a fitted effect of over 35% in size. Further: potency means the concentration at half of the fitted maximal effect. On activity change, negative = cytotoxicity: on the % scale 0 is the no-effect control and ±100 the full control effect. In short, it runs like this: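 HUV-EC-C normal human vascular endothelial cells, 1000 cells/well, pre-incubated 5 hr at 37 °C, then exposed to compounds for 40 hr at 37 °C in complete medium. Viability measured as intracellular ATP by CellTiter-Glo luminescence; AC50 from Hill fits.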
Assay [5] is described as follows: Cell Viability - H-4-II-E (AID 543). Further: nearly all actives have a fitted effect of over 35% in size. Further: potency means the concentration at half of the fitted maximal effect. Summed up: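 Rat hepatoma H-4-II-E cells (1500/well) were plated, incubated 5 hr at 37 °C, then exposed to compounds for 40 hr at 37 °C. Cellular ATP was read by CellTiter-Glo luminescence; AC50 came from Hill-equation fits of concentration-response data.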
Assay [6] can be described thus: Cell Viability - SH-SY5Y (AID 544). Further: nearly all actives have a fitted effect of over 55% in size. Further: potency means the concentration at half of the fitted maximal effect. In short, it runs like this:
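Human neuroblastoma SH-SY5Y cells (1500/well) in complete medium were exposed to compounds for 40 hr at 37 °C; intracellular ATP was then quantified by CellTiter-Glo luminescence after 20 min at room temperature. AC50 came from Hill-equation concentration-response fits.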

A short description of assay [7]: Cell Viability - Renal Proximal Tubule (AID 545). Further: nearly all actives have a fitted effect of over 40% in size. Further: potency means the concentration at half of the fitted maximal effect. Summed up: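 Viability taken as intracellular ATP (CellTiter-Glo luminescence) after 40 hr, 37 °C compound treatment of primary proximal tubule cells from rat kidney, 1000 cells/well; Hill-equation fits of qHTS concentration-response data gave AC50.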
The nature of assay [8]: Cell Viability - Mesenchymal (AID 546).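 Further: cells exposed to compound for 40 hours before reading.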 Further: potency means the concentration at half of the fitted maximal effect. In short, it runs like this: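 Human kidney mesenchymal cells from normal renal glomeruli, 1000 cells/well, rested 5 hr at 37 °C, then treated 40 hr at 37 °C in complete medium. Cellular ATP read by CellTiter-Glo luminescence; AC50 from Hill-equation fits.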
Assay [9] in a line: Cellular Toxicity (caspase-3) HepG2 (AID 654).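 Further: cells exposed to compound for 16 hours before reading; 0% = DMSO alone and 100% = caspase signal from 100 µM tamoxifen.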 Summed up:
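HepG2 cells (1500/well) in complete medium were treated with compounds for 16 hr at 37 °C. Caspase-3/7 activity was then read as luminescence from peptide-aminoluciferin cleavage. AC50 came from Hill fits, normalized to DMSO and 100 uM tamoxifen.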

Assay [10] is described as follows: Cellular Toxicity (caspase-3) HUV-EC-C (AID 656). In short, it runs like this:
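Luminescent Caspase-Glo 3/7 readout after 16 h, 37 °C compound exposure of HUV-EC-C endothelial cells, 1000 per well, complete medium. AC50 derived by Hill fitting, with DMSO as baseline and 100 uM tamoxifen as full activation.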

Assay [11] is described as follows: Cellular Toxicity (caspase-3) SHSY5Y (AID 657). In short, it runs like this:
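Luminescent Caspase-Glo 3/7 read-out, 1 hr room temperature, follows 16 hours of compound treatment of SH-SY5Y cells at 37 °C. Normalization: DMSO basal, 10 uM staurosporine as 100%; AC50 values from Hill-equation concentration-response fits.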

Assay [12] is described as follows: Cellular Toxicity (caspase-3) MRC-5 (AID 659).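 Further: 0% = DMSO basal and 100% = 10 µM staurosporine.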 Summed up: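 MRC-5 human normal lung fibroblasts, 1500 cells/well, treated 16 h at 37 °C in complete medium. Caspase 3/7 measured by Caspase-Glo luminescence after 1 h at room temperature. Normalized to DMSO and 10 uM staurosporine; AC50 from Hill fit.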
Assay [13] in a line: Cellular Toxicity (caspase-3) Mesangial (AID 660). In short, it runs like this:
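Human renal glomerular mesangial cells (1000/well) were treated with compounds for 16 h at 37 °C in complete medium, then caspase 3/7 activity was read by Caspase-Glo luminescence. Data were normalized to DMSO and 100 uM tamoxifen; AC50 from Hill fits.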

A short description of assay [14]: Cellular Toxicity (caspase-3) SK-N-SH (AID 661).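 Further: 0% = DMSO basal and 100% = 10 µM staurosporine.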 In short, it runs like this:
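SK-N-SH human neuroblastoma cells (1500/well) were treated with compounds for 16 hr at 37 °C in complete medium; caspase 3/7 activity was read by Caspase-Glo luminescence. AC50 came from Hill fits of data normalized to DMSO and 10 uM staurosporine.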

Assay [15] can be described thus: Cellular Toxicity (caspase-3) H-4-II-E (AID 663).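 Further: cells exposed to compound for 16 hr before readout.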 Summed up:
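Rat hepatoma H-4-II-E cells (1500/well) plated 5 hr, then exposed to compound titrations for 16 hr at 37 °C. Caspase-Glo 3/7 luminescence read after 20 min at RT; data normalized to DMSO and 100 uM tamoxifen, AC50 from Hill fits.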

Assay [16] can be described thus: Cellular Toxicity (caspase-3) Hek293 (AID 664).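 Further: cells exposed to compound for 16 h at 37 °C before readout.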 The conditions noted are these: HEK293 caspase-3 activation, DMSO = 0%, 100 µM tamoxifen = 100%; at 92.2 µM (top of the series). In short, it runs like this:
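HEK293 cells were exposed to compounds in complete medium for 16 hr at 37 °C, then caspase-3/7 activity was read by Caspase-Glo 3/7 luminescence after 20 min at room temperature. Data normalized to DMSO and 100 uM tamoxifen; AC50 from Hill fits.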

A short description of assay [17]: Cellular Toxicity (caspase-3) N2a (AID 665).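 Further: compound exposure lasted 16 h at 37 °C before readout.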 In short, it runs like this: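 Mouse N2a neuroblastoma cells (1500/well) were treated with compounds for 16 h at 37 °C, then caspase-3/7 activity was read by Caspase-Glo luminescence after 1 h at room temperature. Data were normalized to DMSO and 10 uM staurosporine; AC50 from Hill fits.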
The target in assay [18] is 3',5'-cyclic-AMP phosphodiesterase 4B (Homo sapiens) (UniProt Q07343). Description: qHTS Assay for Inhibitors of PDE-IV (AID 607; active means well fitted activation curve with a large enough effect in the main read-out, with a control signal flat, not every such curve was filed as active; further: % of control where 0% means no effect). Summed up:
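HEK293 ACTOne cells with CNG channel (1000/well), endogenous PDE4; membrane potential dye, compounds up to 22.9 uM final. Fluorescence Ex 535/Em 590; RO 20-1724 (100 uM final) as reference.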

Assay [19] deals with Glucocorticoid receptor (Homo sapiens) (UniProt P04150). Nature of the assay: GR-GFP Redistribution (AID 450;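 active means compounds whose dose series gives a full or clear partial fitted curve of increased nuclear translocation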; further: potency means the concentration at half of the fitted maximal effect). The conditions noted are these: U2OS GR-GFP nuclear translocation, laser cytometry, 2 h.
Assay [20] shares this target. Nature of the assay: GR-EFC Redistribution (AID 451; calls by dose curve; further: potency means the concentration at half of the fitted maximal effect). As to conditions: CHO-K1 GR-EFC translocation, beta-gal luminescence, 2 h. In short, it runs like this:
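CHO-K1 cells expressing nuclear EA and GR-ED fragments of b-gal; compounds titrated up to 46 uM final, 2 h at 37 C. GR nuclear translocation read as complemented b-gal luminescence after 1 h RT detection.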

Sequence of Glucocorticoid receptor (Homo sapiens) (P04150 whole entry, looked up): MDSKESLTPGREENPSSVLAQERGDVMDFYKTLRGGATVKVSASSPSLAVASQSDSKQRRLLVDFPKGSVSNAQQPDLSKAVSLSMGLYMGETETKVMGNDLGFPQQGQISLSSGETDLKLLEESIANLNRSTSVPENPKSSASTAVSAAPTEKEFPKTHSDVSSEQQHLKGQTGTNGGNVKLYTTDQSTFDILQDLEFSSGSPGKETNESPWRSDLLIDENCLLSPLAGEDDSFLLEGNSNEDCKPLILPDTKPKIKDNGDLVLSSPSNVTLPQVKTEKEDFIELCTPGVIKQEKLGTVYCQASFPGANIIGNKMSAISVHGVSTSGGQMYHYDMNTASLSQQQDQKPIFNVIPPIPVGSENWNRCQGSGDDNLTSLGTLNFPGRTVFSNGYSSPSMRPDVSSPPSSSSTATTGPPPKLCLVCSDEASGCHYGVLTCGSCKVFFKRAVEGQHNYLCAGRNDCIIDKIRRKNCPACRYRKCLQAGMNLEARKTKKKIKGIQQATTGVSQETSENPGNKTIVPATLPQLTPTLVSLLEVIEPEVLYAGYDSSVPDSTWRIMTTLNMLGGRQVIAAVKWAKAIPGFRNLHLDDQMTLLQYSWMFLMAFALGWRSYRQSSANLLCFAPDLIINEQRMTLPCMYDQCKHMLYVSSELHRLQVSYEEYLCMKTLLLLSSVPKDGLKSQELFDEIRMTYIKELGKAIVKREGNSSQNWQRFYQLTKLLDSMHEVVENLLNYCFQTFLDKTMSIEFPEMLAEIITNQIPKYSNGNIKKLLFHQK
Sequence of 3',5'-cyclic-AMP phosphodiesterase 4B (Homo sapiens) (Q07343 whole entry, looked up): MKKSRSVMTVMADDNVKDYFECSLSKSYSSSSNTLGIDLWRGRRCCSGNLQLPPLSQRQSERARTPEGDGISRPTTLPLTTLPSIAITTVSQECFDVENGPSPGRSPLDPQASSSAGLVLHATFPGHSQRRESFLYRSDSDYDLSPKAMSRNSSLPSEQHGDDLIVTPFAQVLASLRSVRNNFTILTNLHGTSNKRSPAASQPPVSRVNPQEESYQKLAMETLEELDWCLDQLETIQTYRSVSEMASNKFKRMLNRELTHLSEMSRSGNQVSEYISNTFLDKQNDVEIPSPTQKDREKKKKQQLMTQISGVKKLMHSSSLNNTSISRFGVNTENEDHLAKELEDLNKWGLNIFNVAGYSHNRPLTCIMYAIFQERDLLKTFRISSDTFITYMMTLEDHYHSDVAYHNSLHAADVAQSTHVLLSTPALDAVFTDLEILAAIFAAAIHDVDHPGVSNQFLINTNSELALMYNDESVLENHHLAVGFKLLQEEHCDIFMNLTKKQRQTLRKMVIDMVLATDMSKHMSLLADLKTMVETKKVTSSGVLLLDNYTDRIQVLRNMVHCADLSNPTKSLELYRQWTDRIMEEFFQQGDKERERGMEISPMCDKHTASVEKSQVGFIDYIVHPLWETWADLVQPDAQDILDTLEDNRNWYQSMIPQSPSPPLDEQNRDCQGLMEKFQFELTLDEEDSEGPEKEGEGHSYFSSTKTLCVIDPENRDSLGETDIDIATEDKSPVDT

In the case of `CC(=O)Nc1ccc(O)cc1`, the Potency entry in assay [1], in [2], in [3], in assay [4], in assay [5] and in [6] was “inactive” in each case. Further, the Potency entry in [7] and in assay [8] was “inactive” each time. Also, the compound was classed as inactive in assay [9], in assay [10], in [11], in assay [12], in assay [13] and in assay [14]. For the same compound, the compound was called inactive in assay [15] and in assay [17]. Further, in [16], the caspase-3 activation was -1.09%.

As to `NS(=O)(=O)c1cc(C(=O)O)c(NCc2ccco2)cc1Cl`, the Potency entry in assay [1], in assay [2], in assay [3], in [4], in [6] and in assay [7] was “inactive” each time. Besides, the Potency entry in assay [8] was “inactive”. Also, the compound was called inactive in assay [18], in assay [9], in assay [10], in assay [11], in [12] and in assay [13]. The compound was classed as inactive in [14] and in [17]. In addition, in [16], the caspase-3 activation was 2.23%.

In the case of `CCCCN(CCCC)CCC(O)c1cc2c(Cl)cc(Cl)cc2c2cc(C(F)(F)F)ccc12` (centres undefined), the Potency in assay [19] and in [20] was over 20.6 µM throughout. The Potency entry in assay [1] is “inactive”. Further, the result in assay [18] was inactive.

For the compound `C[C@H](Cc1ccc(O)c(O)c1)[C@@H](C)Cc1ccc(O)c(O)c1`, the Potency in assay [19] and in assay [20] was over 46 µM each time. Further, in assay [18], the compound was classed as inactive.

For `CCCCc1ccc2nc(NC(=O)OC)[nH]c2c1`, the Potency entry in assay [1] is “inactive”. The result in assay [18] was inactive.

As for `NC(=NCc1ccccc1)NC(=O)c1nc(Cl)c(N)nc1N`, the Potency was > 46 µM and > 20.6 µM in assay [19]; > 46 µM and > 20.6 µM in [20]. Further, the Potency entry in assay [1] is “inactive”. The result in assay [18] was inactive.

For the compound `CN1CCC(=C2c3ccccc3CCc3sccc32)CC1`, the Potency result in assay [1] was “inactive”.

With `Oc1ccc(OCc2ccccc2)cc1`, the Potency in [19] and in assay [20] was over 20.6 µM throughout. Moreover, in [1], the Potency result is “inactive”. The compound was called inactive in [18].

Regarding `CS(=O)(=O)OCCCCOS(C)(=O)=O`, the Potency result in assay [1], in [2], in [3], in assay [4], in [5] and in [6] was “inactive” each time. Also, the Potency entry in assay [7] and in assay [8] was “inactive” in each case. Moreover, the result in [9], in [10], in assay [11], in [12], in assay [13] and in assay [14] was inactive. Moreover, the result in [15] and in assay [17] was inactive. Further, the caspase-3 activation in assay [16] was -0.303% and 2.3%.

Regarding `CC1(C)C(=O)N(CCN2CCC(C(=O)c3ccc(F)cc3)CC2)c2ccccc21`, the Potency in [19] and in [20] was over 46 µM each time. In addition, the compound was classed as inactive in assay [18].

As for `Oc1ccc(-c2nc(-c3ccc(F)cc3)c(-c3ccncc3)[nH]2)cc1`, the Potency in assay [19] and in [20] was over 46 µM each time. Further, the result in assay [18] was inactive.

As for `COc1ccc2cc([C@H](C)C(=O)O)ccc2c1`, the Potency entry in assay [1] is “inactive”.

On to `O=C(O)c1cccnc1Nc1cccc(C(F)(F)F)c1`, for which the Potency in assay [19] is > 46 µM and > 20.6 µM; in assay [20] it was > 46 µM and > 20.6 µM. For the same compound, in [1], the Potency result was “inactive”. For the same compound, in [18], the outcome was inactive.

Turning to `O=c1c(O)c(-c2cc(O)c(O)c(O)c2)oc2cc(O)cc(O)c12`, the Potency is > 46 µM and > 20.6 µM in [19]; > 46 µM and > 20.6 µM in assay [20]; 12.6 µM (active) in assay [1]. Besides, the outcome in assay [18] was inactive.

On to `CN(C)c1ccc2nc3ccc(=[N+](C)C)cc-3sc2c1`, for which the Potency in [2] was 2.51 µM (active); in assay [3], 0.631 µM (active); in assay [4] it was 2.51 µM (active); in assay [5] it was 7.94 µM (active); in assay [6] it was 15.8 µM (active); in assay [7], 31.6 µM (active). Further, the Potency in assay [8] was 31.6 µM (active). Also, the compound was called inactive in assay [9], in assay [10], in [11], in [12], in [13] and in assay [14]. The compound was called inactive in assay [15] and in [17]. In [16], the caspase-3 activation was -0.51%.
